Measurements taken from PubChem BioAssay (NCATS).
Results filed as inconclusive are left out. A number with no mark means an inactive call. The source made the active and inactive calls. Calls come from the whole dose curve; as a rule, active = well fitted inhibition curve with a large enough effect; inconclusive = small, poorly fitted or top-dose-only effect; inactive = no such curve, though single readings can be large or run the other way. Where a SMILES comes first, the peptide text is derived from it. [ ]: non-standard residue; d: D form. pGlu = O=C1CC[C@@H](C(=O)O)N1; Thz = O=C(O)[C@@H]1CSCN1
Potency is the fitted concentration of half-maximal effect.

Experiment: S16 Schwann cell PMP22 intronic element firefly luciferase assay (AID 624032); note: nearly all actives have a fitted effect of over 30% in size
Conditions: S16 rat Schwann cells, PMP22 element FLuc, 24 h; series mostly up to 57.5 µM; activity change, negative = inhibition: at the top concentration
Summary of the method: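 Luciferase reporter of PMP22 intronic-element expression in stably transfected S16 rat Schwann cells, read by ONE-Glo luminescence after 24 h compound exposure at 37 C. Activity scaled between DMSO (0%) and positive-control PTC124; concentration-effect curves quality-classified.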
For COc1cc(/C=C/C(=O)CC(=O)/C=C/c2ccc(O)c(OC)c2)ccc1O, the Potency was 20.3 µM (active). For Nc1ccc(O)c(C(=O)O)c1, the “activity change, negative = inhibition” value was 2.37%. In the case of O=C1CN(/N=C/c2ccc(-c3ccc([N+](=O)[O-])cc3)o2)C(=O)N1, the “activity change, negative = inhibition” value is reported as -17.9%. In the case of O=C(O)[C@H](O)[C@@H](O)[C@H](O)[C@H](O)CO, the “activity change, negative = inhibition” value is reported as 0.417%. In the case of CCOc1ccc2nc(S(N)(=O)=O)sc2c1, the “activity change, negative = inhibition” value is reported as 14.5%. In the case of O=C(OCc1ccccc1)c1ccccc1, the “activity change, negative = inhibition” value is reported as -3.15%. In the case of Nc1ccc(C(=O)O)c(O)c1, the “activity change, negative = inhibition” value is reported as -13.7%. In the case of C=CCCCCCCCCC(=O)O, the “activity change, negative = inhibition” value is reported as 8.05%. With O=C1CC[C@@H](C(=O)N2CSC[C@H]2C(=O)O)N1 ([pGlu]-[Thz]-OH) the “activity change, negative = inhibition” value was -6.25%. With COc1cc2c3cc1Oc1cc(ccc1O)C[C@@H]1c4c(cc(OC)c(O)c4Oc4ccc(cc4)C[C@@H]3N(C)CC2)CC[N+]1(C)C the “activity change, negative = inhibition” value was -9.72%. With CC1(C)S[C@@H]2[C@H](NC(=O)[C@H](NC(=O)N3CCN(S(C)(=O)=O)C3=O)c3ccccc3)C(=O)N2[C@H]1C(=O)O the “activity change, negative = inhibition” value was 16.9%. With Cc1ccc(O)c(-n2nc3ccccc3n2)c1 the “activity change, negative = inhibition” value was 201%. With CCOC(=O)c1ccccc1O the “activity change, negative = inhibition” value was 4.66%. With Cc1ccc(C(=O)c2ccc(CC(=O)O)n2C)cc1 the “activity change, negative = inhibition” value was -15.3% [at 25.7 µM]. With CCCCC[C@H](O)/C=C/[C@@H]1[C@@H](C/C=C\CCCC(=O)O)[C@@H](O)C[C@H]1O the “activity change, negative = inhibition” value was 1.62%. With CCCCCC[C@@H](O)C/C=C\CCCCCCCC(=O)O the “activity change, negative = inhibition” value was 3.78%. For O=C(O)Cc1ccc(-c2ccccc2)cc1, the “activity change, negative = inhibition” value was -26.1% [at 25.7 µM]. With Cc1c(Nc2ncccc2C(=O)O)cccc1C(F)(F)F the “activity change, negative = inhibition” value was 2.31% [at 25.7 µM]. With O=C(O)[C@H](CC(=O)N1C[C@H]2CCCC[C@H]2C1)Cc1ccccc1 the “activity change, negative = inhibition” value was -4.65%. With Cc1nc2ccccc2n1Cc1ccc(Cl)cc1 the “activity change, negative = inhibition” value was -26.2%. For c1ccc2sc(SSc3nc4ccccc4s3)nc2c1, the “activity change, negative = inhibition” value was 44.5%. In the case of CCCC(=O)OC[C@@H](OC(=O)CCC)[C@@H](OC(=O)CCC)[C@H](Cn1c2nc(=O)[nH]c(=O)c-2nc2cc(C)c(C)cc21)OC(=O)CCC, the Potency is reported as 14.4 µM (active). In the case of O=C(Nc1ccc(C(=O)O)c(O)c1)c1ccccc1, the “activity change, negative = inhibition” value is reported as 9.49%. In the case of Nc1c(CC(=O)O)cccc1C(=O)c1ccc(Br)cc1, the “activity change, negative = inhibition” value is reported as -2.3%. In the case of CCCCCCCCCCCCCCCC(=O)OC(C)C, the “activity change, negative = inhibition” value is reported as 1.44%. For c1ccc2sc(SN3CCOCC3)nc2c1, the “activity change, negative = inhibition” value was 43.2%. In the case of CC1(C)C[C@@H]1C(=O)N/C(=C\CCCCSC[C@H](N)C(=O)O)C(=O)O, the “activity change, negative = inhibition” value is reported as 8.91%. For CC(C(=O)O)c1ccc2c(c1)[nH]c1ccc(Cl)cc12 (centres undefined), the “activity change, negative = inhibition” value was -14.2%. In the case of Clc1ccccc1-c1nc(-c2ccncc2)no1, the “activity change, negative = inhibition” value is reported as 16.8%. With COc1ccc(-c2cc(=S)ss2)cc1 the “activity change, negative = inhibition” value was 16.1%. For CN(C)c1ccc(C(=C2C=CC(=[N+](C)C)C=C2)c2ccccc2)cc1, the “activity change, negative = inhibition” value was 32.8%. With O=c1[nH]c2ccccc2n1CCCN1CCN(C(c2ccccc2)c2ccccc2)CC1 the Potency was 8.09 µM (active). In the case of O=C(/C=C/c1ccccc1)NCCO, the “activity change, negative = inhibition” value is reported as -2.59%. In the case of Cc1[nH]cnc1CN1CCc2c(c3ccccc3n2C)C1=O, the “activity change, negative = inhibition” value is reported as 14.7%.
